From PubChem
Shown is part of a subset that was picked to be rich in hits.
IMPase Li cell: membrane-permeable IMPase blocker, potentiated with lithium | CHO-M1 cells, IP1 TR-FRET (IP-One), carbachol + lithium | Potency, µM (titrated, usually from 59.4 µM), for inactives: top-dose activity, negative = IMPase inhibition, usual class: inhibitors | actives 0.35% (n = 210,000) | AID 1457;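 note: IP1 builds up when IMPase is blocked and the TR-FRET signal falls; plate controls were basal vehicle for no effect and high inhibitor control for full effect; nearly all actives have a fitted effect of over 50% in size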
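IP1 accumulation measured by competitive TR-FRET in lysed CHO-M1 cells after 30 min compound exposure at 37C, with a small lithium addition to potentiate weak responses. Hill-equation AC50 from ratio and donor-channel data.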
Tb PFK block: T. brucei PFK enzyme inhibition; actives 0.17% (n = 330,000); T. brucei PFK, ADP-Glo luminescence; AID 485367; O15648; Potency, µM (series often up to 57.5 µM), inactives show at the highest dose activity, negative = inhibition, most hits filed as inhibitors;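 note: 0% = uninhibited 1x PFK enzyme wells and -100% = no-enzyme wells; nearly all actives have a fitted effect of over 60% in size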
Target sequence (O15648 whole entry, looked up): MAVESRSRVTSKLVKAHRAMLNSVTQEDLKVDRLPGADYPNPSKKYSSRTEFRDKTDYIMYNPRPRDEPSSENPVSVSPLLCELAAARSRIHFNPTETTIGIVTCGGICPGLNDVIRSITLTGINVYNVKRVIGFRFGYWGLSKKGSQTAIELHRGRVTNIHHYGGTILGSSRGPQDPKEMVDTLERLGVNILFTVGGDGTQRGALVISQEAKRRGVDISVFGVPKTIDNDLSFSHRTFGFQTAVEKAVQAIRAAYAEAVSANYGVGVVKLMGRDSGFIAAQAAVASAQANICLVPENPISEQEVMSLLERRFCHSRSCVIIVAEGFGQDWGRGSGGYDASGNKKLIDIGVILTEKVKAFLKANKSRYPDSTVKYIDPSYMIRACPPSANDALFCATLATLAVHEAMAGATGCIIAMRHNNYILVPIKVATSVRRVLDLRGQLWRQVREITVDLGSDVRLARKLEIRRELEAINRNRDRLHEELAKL
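PFK 1.25 nM, F6P 0.5 mM, ATP 0.1 mM, 0.1 M TEA pH 8.0, 5 mM MgCl2, 0.01% Tween20, 0.1% BSA; 45 min RT. ADP-Glo readout. qHTS titration up to 57 uM; curves fitted, compounds curve-classed.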
RGS12 GoLoco inh: RGS12 GoLoco-Gai1 interaction inhibition; Potency, µM (doses to about 61.6 µM), inactives show top-dose activity, negative = inhibition, actives largely listed as inhibitors; AID 880; P63096; actives 0.44% (n = 230,000); Gai1:RGS12 GoLoco peptide FP, rhodamine, 10 min; active = well fitted inhibition curve with a large enough effect, not every such curve was filed as active; inactive = no such curve, though single readings can be large or run the other way; note: nearly all actives have a fitted effect of over 30% in size
MBNL1-CUG inh: MBNL1-poly(CUG) RNA binding inhibition | TR-FRET MBNL1-His/biotin-(CUG)12 binding, 665/545 ratio | Potency, µM (top dose mostly 57.5 µM), for inactives: at the highest dose activity change, negative = inhibition, hits mostly inhibitors | actives 0.036% (n = 280,000) | AID 2675; active = well fitted inhibition curve with a large enough effect in the signal ratio, with a control signal flat, not every such curve was filed as active; inconclusive = small, poorly fitted or top-dose-only effect, or effect the other way, or a change in a side signal; inactive = no such curve, though single readings can be large or run the other way; the % refers to the signal ratio
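TR-FRET readout: Ex 340 nm, 665/545 nm emission ratio, normalized to buffer-only (basal) and MBNL1-(CUG)12 controls. Complex of MBNL1-His with Biotin-(CUG)12, compounds 92 nM–58 uM, incubated 60 min at room temperature.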
NPSR antagonist: antagonists of human neuropeptide S receptor cAMP signaling; CHO-NPSR cells, cAMP TR-FRET, antagonist mode; Q6W5P4; Potency, µM (highest dose often 38.3 µM), without a hit: top-dose activity change, negative = inhibition, most hits filed as inhibitors; actives 1% (n = 220,000); note: nearly all actives have a fitted effect of over 50% in size
An asterisk follows results filed as active; [ ] = dose if it differs, or a comment. Unless noted, calls come from the whole dose curve; as a rule, active = well fitted curve in the direction sought with a large enough effect; inconclusive = small, poorly fitted or top-dose-only effect, or another doubt; inactive = no such curve, though single readings can be large; an effect the other way counts as inactive or inconclusive. Unless noted, % is set by controls: 0 for no effect and ±100 for the full control effect; potency is the fitted concentration of half-maximal effect.

Cc1cc(/C=C2\SC(=Nc3ccc(F)cc3)NC2=O)c(C)n1-c1ccc(S(N)(=O)=O)cc1 was read as IMPase Li cell 32.2%[38.3 µM], Tb PFK block -0.7%, RGS12 GoLoco inh 25.4%, MBNL1-CUG inh 6.1% and NPSR antagonist 10µM*.
`Cc1ccc(N(CC(=O)Nc2ccc(-c3nc4ccc(C)cc4s3)cc2)S(C)(=O)=O)cc1` gave IMPase Li cell 12.6µM*, Tb PFK block -0.2%, RGS12 GoLoco inh 31.4%, MBNL1-CUG inh 20.0% and NPSR antagonist inconclusive.
Screening CCc1ccc(NC(=O)CSc2nc3cc(C(=O)OC)ccc3c(=O)n2CC2CCCO2)cc1 (stereo not drawn) returned IMPase Li cell 14.1µM*, Tb PFK block 5.5%, RGS12 GoLoco inh 6.2%, MBNL1-CUG inh -5.1% and NPSR antagonist -4.1%[46.1 µM].
For CC1Cc2ccccc2N1C(=O)COc1nc2ccccc2nc1N1CCOCC1 (stereo not drawn) the results were IMPase Li cell 25.1µM*, Tb PFK block -4.1%, RGS12 GoLoco inh 12.0%, MBNL1-CUG inh 15.0% and NPSR antagonist -27.3%[46.1 µM].
For COc1ccc(C2Nc3ccc4ccccc4c3-c3c2c(=O)oc2ccccc32)cc1 (stereo not drawn) the results were IMPase Li cell -29.4%[38.3 µM], Tb PFK block 0.1%, RGS12 GoLoco inh -8.9%, MBNL1-CUG inh -3.0% and NPSR antagonist 7.94µM*.
Cc1ccc(S(=O)(=O)Nc2ccccc2F)cc1C(=O)N1CCN(c2ccccc2O)CC1 was read as Tb PFK block 7.3%.
COCC(=O)Nc1ccccc1C(=O)Nc1ccc(OC)cc1 was read as IMPase Li cell 31.6µM*, Tb PFK block -5.3%, RGS12 GoLoco inh -4.3%, MBNL1-CUG inh -0.5% and NPSR antagonist -15.8%[46.1 µM].
Screening CCOC(=O)c1[nH]c(=O)[nH]c1CSc1nc(C)cc(C)n1 returned IMPase Li cell 35.6%[38.3 µM], Tb PFK block -7.7%, RGS12 GoLoco inh -17.7%, MBNL1-CUG inh -9.1% and NPSR antagonist 0.6%[46.1 µM].
COCCNC(=S)Nc1ccc(Cl)c(Cl)c1 was read as IMPase Li cell -2.2%, Tb PFK block 0.0%, RGS12 GoLoco inh 12.6%, MBNL1-CUG inh -0.3% and NPSR antagonist -13.3%.
O=C(Cn1nnnc1CN1CCOCC1)N1CCC(c2cccc(Cl)c2)C1 (stereo not drawn) was read as Tb PFK block -14.1% and MBNL1-CUG inh 7.3%.
`COc1cccc(F)c1C(C[N+](=O)[O-])c1c(N)n(C)c(=O)n(C)c1=O` (stereo not drawn) gave Tb PFK block 21.1%, RGS12 GoLoco inh -0.9%, MBNL1-CUG inh -7.8% and NPSR antagonist 6.31µM*.
Screening CCNc1ncc2nc(-c3ccc(Cl)cc3)c(=O)n(C)c2n1 returned IMPase Li cell -2.0% and RGS12 GoLoco inh 4.0%.
CC[N+]1(CC)CC2CCC(C)(C1)C2(C)C (stereo not drawn) was read as IMPase Li cell -3.1%, Tb PFK block -0.7%, RGS12 GoLoco inh -1.3%, MBNL1-CUG inh -4.3% and NPSR antagonist 19.7%.
`Cc1ccc(/C=C2\Oc3c(ccc(O)c3CN3CCN(CCO)CC3)C2=O)cc1` gave IMPase Li cell -10.6%, Tb PFK block -0.7%, RGS12 GoLoco inh -0.4%, MBNL1-CUG inh inconclusive and NPSR antagonist 10µM*.
Screening COc1cc2c(cc1OC)Cc1cc(OC)c(OC)cc1Cc1cc(OC)c(OC)cc1C2 returned IMPase Li cell 17.5% and RGS12 GoLoco inh 1.1%.
N=c1c(S(=O)(=O)c2ccc(Cl)cc2)cc2c(=O)n3ccccc3nc2n1Cc1cccnc1 was read as Tb PFK block -0.8% and MBNL1-CUG inh 13.4%.
For C(=N\Nc1nc2ccccc2[nH]1)/c1ccccn1 the results were IMPase Li cell 19.5%, Tb PFK block -11.6%, RGS12 GoLoco inh -3.7%, MBNL1-CUG inh 9.2% and NPSR antagonist 10µM*.
O=C1NC(=Nc2ccccc2)S/C1=C\c1cccs1 was read as Tb PFK block -8.8%, RGS12 GoLoco inh -1.2%, MBNL1-CUG inh 14.1% and NPSR antagonist -19.4%.
For NS(=O)(=O)c1ccc(NC(=O)c2ccc(-c3ccccc3)cc2)cc1 the results were IMPase Li cell 8.91µM*, Tb PFK block -2.1%, RGS12 GoLoco inh 16.4%, MBNL1-CUG inh 3.2% and NPSR antagonist -38.0%.
CCC(C)(C)n1nnnc1C(c1ccc2ncccc2c1)N1CCN(Cc2ccc3c(c2)OCO3)CC1 (stereo not drawn) was read as IMPase Li cell 14.0%[38.3 µM], Tb PFK block 1.3%, RGS12 GoLoco inh 3.3%, MBNL1-CUG inh 13.5% and NPSR antagonist 7.94µM*.
For COC(=O)c1cc(Cl)c(NC(=O)/C=C/c2ccc(Cl)cc2)cc1OC the results were IMPase Li cell 12.6%, Tb PFK block 1.2%, RGS12 GoLoco inh 0.9%, MBNL1-CUG inh 2.0% and NPSR antagonist -10.4%[46.1 µM].
For O=C(c1ccncc1)N1CCC2(CC1)CCN(c1ccncc1)CC2 the results were IMPase Li cell 28.2% and RGS12 GoLoco inh -4.9%.
For COc1ccc(/C=N/Nc2cc(N3CCCC3)nc(N3CCCC3)n2)cc1 the results were IMPase Li cell 24.9%, Tb PFK block -2.4%, RGS12 GoLoco inh -0.9%, MBNL1-CUG inh 7.9% and NPSR antagonist 12.6µM*.
For Cc1cc(O)ccc1C1(c2ccc(O)cc2C)OC(=O)c2ccccc21 the results were IMPase Li cell 12.5%, Tb PFK block 2.2%, RGS12 GoLoco inh -2.2%, MBNL1-CUG inh inconclusive and NPSR antagonist inconclusive.
For COC(=O)c1scc(C#N)c1N/N=C(\C#N)S(=O)(=O)c1ccc(Cl)cc1 the results were Tb PFK block 0.5%, RGS12 GoLoco inh 1.5%, MBNL1-CUG inh 6.1% and NPSR antagonist 10µM*.
For Cc1ccc(O)c(N)c1 the results were IMPase Li cell 4.8%, Tb PFK block -7.3% and RGS12 GoLoco inh 0.3%.
CCCCCCCCC[n+]1cccc2c3ccccc3ccc21 was read as IMPase Li cell 41.9%[38.3 µM], Tb PFK block -0.7%, RGS12 GoLoco inh -6.1%, MBNL1-CUG inh inconclusive and NPSR antagonist inconclusive.
For O=C(O)c1ccc(CNc2ccccc2C(=O)O)cc1 the results were IMPase Li cell 10µM*, Tb PFK block inconclusive, RGS12 GoLoco inh -27.3%, MBNL1-CUG inh -29.2% and NPSR antagonist -4.2%[46.1 µM].
`COc1ccc(OC)c(-c2csc(NC(=O)COC(=O)c3ccc(NC(=O)CC#N)cc3)n2)c1` gave Tb PFK block 21.3µM*.
Screening CCNc1ncc2nc(-c3ccc(F)cc3)c(=O)n(CCc3ccccc3)c2n1 returned IMPase Li cell 5.62µM* and RGS12 GoLoco inh -109.7%.
Screening Nc1ccc(N)c(C(=O)O)c1 returned Tb PFK block inconclusive, RGS12 GoLoco inh 15.8µM*, MBNL1-CUG inh inconclusive and NPSR antagonist -18.0%.
